{"source": "PubChem BioAssay AID2238", "about": "(Southern Research Specialized Biocontainment Screening …, 2010)", "test": "antiviral protection of cells from WNV – synthesized analogs, SAR follow-up (AID 2238)", "details": "max CPE inhibition: measured here: maximum CPE inhibition observed, at 40 µM, stronger effect = higher value unless noted", "note": "Calls of active or inactive are those of the source. No rule for the calls is given here.", "data": [{"smiles": "COc1ccc(-c2csc(N(CCCN(C)C)C(=O)c3ccccc3F)n2)cc1", "values": [{"measurement": "max CPE inhibition", "value": "3.61% [measured here: maximum CPE inhibition observed, at 80 µM, stronger effect = higher value]"}, {"measurement": "outcome", "value": "inactive"}]}, {"smiles": "CCOC(=O)C1(Cc2ccccc2C(F)(F)F)CCN(C2CCN(C(C)=O)CC2)CC1", "values": [{"measurement": "max CPE inhibition", "value": "1.58% [measured here: maximum CPE inhibition observed, at 20 µM, stronger effect = higher value]"}, {"measurement": "outcome", "value": "inactive"}]}, {"smiles": "COc1ccc(-c2csc(NC(=O)c3cccc(Cl)c3)n2)cc1", "values": [{"measurement": "max CPE inhibition", "value": 1.98, "unit": "%"}, {"measurement": "outcome", "value": "inactive"}]}, {"smiles": "O=C(Nc1nc(-c2ccc(Cl)cc2)cs1)c1ccc(Cl)cc1", "values": [{"measurement": "max CPE inhibition", "value": 0.79, "unit": "%"}, {"measurement": "outcome", "value": "inactive"}]}, {"smiles": "COc1ccc(-c2csc(NC(=O)c3ccc(Cl)cc3)n2)cc1", "values": [{"measurement": "max CPE inhibition", "value": 6.01, "unit": "%"}, {"measurement": "outcome", "value": "inactive"}]}, {"smiles": "O=[N+]([O-])c1ccc2c(c1)C(O)N1CCCC1=N2", "note": "(stereo unspecified)", "values": [{"measurement": "max CPE inhibition", "value": 1.83, "unit": "%"}, {"measurement": "outcome", "value": "inactive"}]}, {"smiles": "COc1cccc(NC(=O)CSc2nc3ccccc3c(=O)n2-c2ccc(F)cc2)c1", "values": [{"measurement": "max CPE inhibition", "value": 1.33, "unit": "%"}, {"measurement": "outcome", "value": "inactive"}]}, {"smiles": "O=c1c2cc([N+](=O)[O-])ccc2nc2n1CCC2", "values": [{"measurement": "max CPE inhibition", "value": "0.23% [measured here: maximum CPE inhibition observed, at 1.25 µM, stronger effect = higher value]"}, {"measurement": "outcome", "value": "inactive"}]}, {"smiles": "COc1ccc(-c2csc(N(C)C(=O)c3ccccc3Cl)n2)cc1", "values": [{"measurement": "max CPE inhibition", "value": "1.16% [measured here: maximum CPE inhibition observed, at 5 µM, stronger effect = higher value]"}, {"measurement": "outcome", "value": "inactive"}]}, {"smiles": "O=C(Nc1nc(-c2ccc(Cl)cc2)cs1)c1ccccc1Cl", "values": [{"measurement": "max CPE inhibition", "value": 0.4, "unit": "%"}, {"measurement": "outcome", "value": "inactive"}]}, {"smiles": "CCCN(C(=O)c1ccccc1Cl)c1nc(-c2ccc(OC)cc2)cs1", "values": [{"measurement": "max CPE inhibition", "value": 0.77, "unit": "%"}, {"measurement": "outcome", "value": "inactive"}]}, {"smiles": "COc1ccc(NC(=O)CSc2nc3ccccc3c(=O)n2-c2ccc(F)cc2)cc1", "values": [{"measurement": "max CPE inhibition", "value": 2.96, "unit": "%"}, {"measurement": "outcome", "value": "inactive"}]}, {"smiles": "CCN(CC)CCCNC(=S)N1CCN(c2nc(-c3ccc(F)cc3)cs2)CC1", "values": [{"measurement": "max CPE inhibition", "value": "29.4% [measured here: maximum CPE inhibition observed, at 20 µM, stronger effect = higher value]"}, {"measurement": "outcome", "value": "inactive"}]}, {"smiles": "O=c1c2cccc(Cl)c2nc2n1CCC2", "values": [{"measurement": "max CPE inhibition", "value": 1.83, "unit": "%"}, {"measurement": "outcome", "value": "inactive"}]}, {"smiles": "CC1(O)c2cc(Br)ccc2N=C2CCCN21", "note": "(stereo unspecified)", "values": [{"measurement": "max CPE inhibition", "value": "1.3% [measured here: maximum CPE inhibition observed, at 0.16 µM, stronger effect = higher value]"}, {"measurement": "outcome", "value": "inactive"}]}, {"smiles": "COc1ccc(-c2csc(NC(=O)c3ccccc3Cl)n2)cc1", "values": [{"measurement": "max CPE inhibition", "value": 1.74, "unit": "%"}, {"measurement": "outcome", "value": "inactive"}]}, {"smiles": "COc1cccc(-n2c(SCC(=O)Nc3ccc4c(c3)CCC4)nc3ccccc3c2=O)c1", "values": [{"measurement": "max CPE inhibition", "value": "26.8% [measured here: maximum CPE inhibition observed, at 20 µM, stronger effect = higher value]"}, {"measurement": "outcome", "value": "inactive"}]}, {"smiles": "O=c1c2cc(I)ccc2nc2n1CCC2", "values": [{"measurement": "max CPE inhibition", "value": 0.68, "unit": "%"}, {"measurement": "outcome", "value": "inactive"}]}, {"smiles": "Cc1cccc2nc3n(c(=O)c12)CCC3", "values": [{"measurement": "max CPE inhibition", "value": 1.92, "unit": "%"}, {"measurement": "outcome", "value": "inactive"}]}, {"smiles": "O=C(Nc1nc(-c2ccc(Cl)cc2)cs1)c1ccc(I)cc1", "values": [{"measurement": "max CPE inhibition", "value": 0.78, "unit": "%"}, {"measurement": "outcome", "value": "inactive"}]}, {"smiles": "COc1ccc(-c2csc(N(CCCBr)C(=O)c3ccccc3Cl)n2)cc1", "values": [{"measurement": "max CPE inhibition", "value": 1.23, "unit": "%"}, {"measurement": "outcome", "value": "inactive"}]}, {"smiles": "Cc1cccc2c1-c1sc(C(=O)NCCCN3CCCC(C)C3)cc1CO2", "note": "(stereo unspecified)", "values": [{"measurement": "max CPE inhibition", "value": "12.1% [measured here: maximum CPE inhibition observed, at 10 µM, stronger effect = higher value]"}, {"measurement": "outcome", "value": "inactive"}]}, {"smiles": "O=C(Nc1nc(-c2ccc(Cl)cc2)cs1)c1ccccc1F", "values": [{"measurement": "max CPE inhibition", "value": 1.34, "unit": "%"}, {"measurement": "outcome", "value": "inactive"}]}, {"smiles": "O=c1c2cc(Br)ccc2nc2n1CC/C2=C/c1ccccc1", "values": [{"measurement": "max CPE inhibition", "value": 1.37, "unit": "%"}, {"measurement": "outcome", "value": "inactive"}]}, {"smiles": "Oc1ccccc1C(Nc1nccs1)c1ccc2cccnc2c1O", "note": "(stereo unspecified)", "values": [{"measurement": "max CPE inhibition", "value": "8.25% [measured here: maximum CPE inhibition observed, at 5 µM, stronger effect = higher value]"}, {"measurement": "outcome", "value": "inactive"}]}, {"smiles": "O=C(CSc1nc2ccccc2c(=O)n1-c1ccc(F)cc1)Nc1ccc2c(c1)OCCO2", "values": [{"measurement": "max CPE inhibition", "value": 2.5, "unit": "%"}, {"measurement": "outcome", "value": "inactive"}]}, {"smiles": "O=C(Nc1nc(-c2ccccc2)cs1)c1ccccc1Cl", "values": [{"measurement": "max CPE inhibition", "value": "0.47% [measured here: maximum CPE inhibition observed, at 0.16 µM, stronger effect = higher value]"}, {"measurement": "outcome", "value": "inactive"}]}, {"smiles": "COc1ccc(-c2csc(N(Cc3ccccc3)C(=O)c3ccccc3Cl)n2)cc1", "values": [{"measurement": "max CPE inhibition", "value": 2.87, "unit": "%"}, {"measurement": "outcome", "value": "inactive"}]}, {"smiles": "c1ccc2c(c1)CN1CCCC1=N2", "values": [{"measurement": "max CPE inhibition", "value": "2.6% [measured here: maximum CPE inhibition observed, at 80 µM, stronger effect = higher value]"}, {"measurement": "outcome", "value": "inactive"}]}, {"smiles": "COc1ccc(-c2csc(N(C(=O)c3ccccc3Cl)C(C)C)n2)cc1", "values": [{"measurement": "max CPE inhibition", "value": 1.92, "unit": "%"}, {"measurement": "outcome", "value": "inactive"}]}, {"smiles": "COc1cccc(C(NC(=O)c2ccccc2)c2ccc3cccnc3c2O)c1", "note": "(stereo unspecified)", "values": [{"measurement": "max CPE inhibition", "value": "5.83% [measured here: maximum CPE inhibition observed, at 5 µM, stronger effect = higher value]"}, {"measurement": "outcome", "value": "inactive"}]}, {"smiles": "O=C(CSc1nc2ccccc2c(=O)n1-c1ccc(F)cc1)Nc1cccc2ccccc12", "values": [{"measurement": "max CPE inhibition", "value": 2.57, "unit": "%"}, {"measurement": "outcome", "value": "inactive"}]}, {"smiles": "COc1ccc(-c2csc(NC(=O)c3ccccc3F)n2)cc1", "values": [{"measurement": "max CPE inhibition", "value": 1.03, "unit": "%"}, {"measurement": "outcome", "value": "inactive"}]}]}
